Screening data from PubChem BioAssay.
This is a sample that favours compounds with a hit; in the whole collection about 8.1% have one here.
VP16 counter = counter-screen for ROR gamma inhibitors: Gal4-VP16 reporter. Drosophila S2 Gal4-VP16 UAS-luciferase, luminescence, 20 h. Potency, µM (top dose mostly 53.6 µM), inactives show at the top dose activity, negative = inhibition, hits mostly inhibitors. 3.5% of 310,000 active. AID 2546;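 further: Gal4-VP16 expression switched on by copper sulfate through the metallothionein promoter; on the % scale 0 is the no-effect control and ±100 the full control effect; nearly all actives have a fitted effect of over 50% in size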
PINK1 modulator = changes PINK1 expression; AID 624263; PINK1 immunofluorescence, high-content cytometry, 24 h; Potency, µM (series often up to 76.6 µM), inactives show at the highest dose activation (PINK1 increase), most hits filed as activators; 0.2% of 410,000 active; active means well fitted activation curve with a large enough effect; inconclusive means small, poorly fitted or top-dose-only effect; cell line not stated here; further: % of control where 0% means no effect; nearly all actives have a fitted effect of over 65% in size
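Measures PINK1 amount and localization on or inside mitochondria by immunofluorescence. Stable cells get compounds at 5 concentrations for 24 hours before fixation and staining; CCCP controls included.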
ClpP mod = qHTS Assay for Activators of ClpP; ATP-dependent Clp protease proteolytic subunit (Bacillus subtilis (strain 168)), P80244; 1.9% of 340,000 active; purified B. subtilis ClpP, FRET peptide cleavage, 20 min; Potency, µM (doses to about 57.5 µM), for the others: at the highest dose activity change, negative = active; active means well fitted falling curve with a large enough effect; inconclusive means small, poorly fitted or top-dose-only effect; inactive means no such curve, though single readings can be large or run the other way; further: the source files actives as falling curves though it sought activators and does not explain the sign; nearly all actives have a fitted effect of over 65% in size
Target sequence (P80244 whole entry, looked up): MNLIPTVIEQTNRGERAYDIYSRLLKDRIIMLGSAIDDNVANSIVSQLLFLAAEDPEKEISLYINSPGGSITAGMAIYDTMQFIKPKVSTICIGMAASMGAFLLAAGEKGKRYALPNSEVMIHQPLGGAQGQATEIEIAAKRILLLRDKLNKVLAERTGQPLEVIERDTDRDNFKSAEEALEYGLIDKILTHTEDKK
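ClpP 10 microg/mL final, pH 8 Tris/KCl buffer with BSA, glycerol, Tween-20; compound pinned in; FRET-FV substrate; RT 20 min; Ex320/Em430; ΔFRET vs ADEP 5.8 microM, DMSO, no enzyme.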
RORg inh = ROR gamma (mouse) transcription inhibition; P51450; Drosophila S2 Gal4-RORgamma UAS-luciferase reporter, 20 h; Potency, µM (series often up to 53.6 µM), without a hit: at the top dose activity change, negative = inhibition, most hits filed as inhibitors; 5.4% of 310,000 active; further: on the % scale 0 is the no-effect control and ±100 the full control effect; nearly all actives have a fitted effect of over 60% in size
Target sequence (P51450 whole entry, looked up, the tested form may be a part): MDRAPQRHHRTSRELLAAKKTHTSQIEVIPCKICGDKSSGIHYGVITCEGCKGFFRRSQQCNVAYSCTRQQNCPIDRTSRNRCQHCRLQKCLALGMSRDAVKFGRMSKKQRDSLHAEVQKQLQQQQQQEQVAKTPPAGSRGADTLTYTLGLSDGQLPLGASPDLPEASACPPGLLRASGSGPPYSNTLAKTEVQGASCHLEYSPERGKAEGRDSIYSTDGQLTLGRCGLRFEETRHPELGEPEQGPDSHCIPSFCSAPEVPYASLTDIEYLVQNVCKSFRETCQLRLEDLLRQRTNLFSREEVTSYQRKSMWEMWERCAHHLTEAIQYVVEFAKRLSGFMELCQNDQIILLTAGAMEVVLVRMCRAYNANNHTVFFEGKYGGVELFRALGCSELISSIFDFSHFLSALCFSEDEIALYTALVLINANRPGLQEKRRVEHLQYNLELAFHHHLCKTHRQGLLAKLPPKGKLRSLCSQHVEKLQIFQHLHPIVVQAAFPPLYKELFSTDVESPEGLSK
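Drosophila S2 cells stably expressing Gal4-DBD/mouse RORγ fusion under metallothionein promoter plus UAS-luciferase; compound 1 h, then 700 uM CuSO4 induction for 20 h at ambient temperature; inhibition read as reduced luminescence.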
Epigenetic reg = regulators of epigenetic silencing causing reporter derepression in mouse cells | murine LDR cells, GFP reporter derepression, 30 h | 0.2% of 280,000 active | Potency, µM (top dose mostly 53.9 µM), without a hit: at the top dose GFP activation, hits mostly activators | AID 1865; further: % of control where 0% means no effect; nearly all actives have a fitted effect of over 60% in size
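Derepression of a silenced CMV-GFP reporter in murine LDR cells is scored by enumerating GFP-positive cells with a laser-scanning microplate cytometer after 30 hours of treatment at 37 C.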
Sfp inh = blocks B. subtilis Sfp PPTase activity. Biochemical Sfp PPTase activity, qHTS. Potency, µM, for the others: largest response in the series, negative = inhibition, hits mostly inhibitors. 3.5% of 310,000 active. Q9F4F7. AID 1490;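 further: the enzyme is Sfp with the accession as filed and its product quenches rhodamine fluorescence; 0% = enzyme reaction without inhibitor and -100% = no enzyme wells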
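Fluorescence-quenching assay with 15 nM Sfp, 5 uM rhodamine-CoA and 12.5 uM BHQ-2-labelled ybbR peptide in pH 7.6 Hepes/MgCl2 buffer. Enzyme was pre-incubated with compound for 15 min at room temperature. Rate was taken from the 30-min fluorescence change (525/598 nm).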
* marks the source's active call; other numbers are inactive results; u = inconclusive; x = not tested or not shown; [ ] = remark or other dose. Unless noted, the call rests on the fitted dose curve; in most records, active means well fitted curve in the direction sought with a large enough effect; inconclusive means small, poorly fitted or top-dose-only effect, or another doubt; inactive means no such curve, though single readings can be large; an effect the other way counts as inactive or inconclusive. Potency means the concentration at half of the fitted maximal effect.

SMILES	VP16 counter	PINK1 modulator	ClpP mod	RORg inh	Epigenetic reg	Sfp inh
COc1cccc(C(=O)Nc2c(C(=O)NC(C)(C)C)oc3ccccc23)c1	x	1.2%	-27.2%	x	-1.3%	x
Cc1ccc(-c2c(C(=O)N/N=C/c3cccs3)nnn2-c2nonc2N)cc1	5.62µM*	0.9%	2.2%	7.08µM*	x	6.1%
CCOC(=O)c1c(-c2ccco2)csc1N	0.0%	3.0%	-1.0%	-29.0%	2.4%	31.6µM*
CC1OC2(C)OC(=N)C1(C#N)C(C#N)(C#N)C2c1ccccc1 (stereo not drawn)	-19.7%	2.0%	25.1µM*	-14.5%	0.0%	-3.1%
Oc1ccc(C(c2nnnn2C2CCCC2)N2CCc3ccccc3C2)cc1 (stereo not drawn)	0.5%	0.4%	-0.8%	-13.9%	-2.0%	50.1µM*
Cc1nn(C)c2c1c(C(F)(F)F)cc(=O)n2CC(=O)NCCC(C)C	x	2.2%	4.6%	x	0.8%	x
Nc1ccc(C(=O)N/N=C/c2cn(Cc3ccccc3)c3ccccc23)cc1	u	-0.5%	-12.5%	11.2µM*	x	-3.6%
CCc1nnc(NC(=O)c2cc(=O)c3cc(C)c(C)cc3o2)s1	x	1.8%	0.1%	x	-0.8%	x
CN(CCO)c1nc(N)c2c(N)nc3c(c2c1C#N)CC(=O)N3C1CCCC1	4.0%	x	x	-21.8%	1.0%	50.1µM*
O=C(N/N=C1\CC2CC=CC12)c1ccc(O)cc1 (stereo not drawn)	4.47µM*	-0.3%	x	2.51µM*	1.1%	-14.9%
N#Cc1c(-c2ccco2)cc(-c2ccc(F)cc2)nc1N	u	8.2%	35.5µM*	23.1%	-1.0%	28.2µM*
O=c1[nH]c(CN(CCc2ccccc2)S(=O)(=O)c2ccc(Cl)cc2)nc2ccccc12	6.31µM*	u	7.6%	4.47µM*	-0.9%	0.1%
Cc1ccc2nc(NC(=O)c3ccco3)sc2c1	7.08µM*	1.2%	-3.6%	8.91µM*	4.3%	8.3%
Cc1nc2sc(C#N)c(N)c2c2c1CCCC2	-5.4%	1.2%	-12.0%	11.7%	0.9%	15.0%
S=C(c1ccc2c(c1)OCO2)N1CCCCCC1	-0.3%	11.3%[38.3 µM]	-1.7%	-15.4%	-1.0%	-28.6%
Cc1ccc(S(=O)(=O)NC2CC(C)(C)NC(C)(C)C2)cc1	-6.1%	0.4%	-0.6%	15.6%	x	5.1%
Cc1nnc(NC(=O)c2ccc3ccccc3n2)s1	7.08µM*	-0.7%	-1.5%	2.82µM*	1.3%	u
c1ccc(-c2cc(N3CCOCC3)nc3ccccc23)cc1	1.8%	-1.0%[38.3 µM]	28.2µM*	34.7%	-1.6%	56.2µM*
COc1ccc(NC(=O)CC2C(=O)N(c3ccccc3)C(=O)N2Cc2cccnc2)cc1 (stereo not drawn)	x	2.0%	0.1%	x	-0.8%	x
COc1ccccc1CNC(=O)Cc1ccc(C)cc1	-20.0%	5.3%	-0.2%	15.2%	-0.7%	5.2%
COc1cc(C(=O)Oc2ccc(C(=S)N3CCOCC3)cc2)cc(OC)c1OC	-13.0%	0.6%	0.1%	-6.4%	x	-15.5%
CC(/C=C/c1ccco1)=N/NC(=O)c1ccccc1Cl	u	-1.1%	0.7%	u	-2.5%	35.5µM*
O=C(NNC1=NS(=O)(=O)c2ccccc21)c1ccc(Cl)cc1	u	-2.4%	1.6%	-41.8%	0.1%	22.0%
O=C1/C(=C/c2ccccc2)SC(=S)N1C1CCS(=O)(=O)C1 (stereo not drawn)	u	3.4%	0.1%	9.7%	0.0%	-21.9%
COc1ccc(C2c3c(n(C)c4ccccc34)C(=O)N2CC(=O)Nc2c(C)cc(C)cc2C)cc1 (stereo not drawn)	x	0.4%	-2.8%	x	-0.2%	x
SMILES	VP16 counter	PINK1 modulator	ClpP mod	RORg inh	Epigenetic reg	Sfp inh
O=C(O)c1ccc(C2SCC(=O)N2Cc2ccco2)cc1 (stereo not drawn)	6.7%	-0.8%	x	-6.9%	-0.1%	18.2%
CC1=C(C(=O)OCc2ccc(C)cc2)C(c2ccccc2C(F)(F)F)CC(=O)N1 (stereo not drawn)	x	1.8%	-1.3%	x	15.8%	x
CCOc1ccc(C2C(C(=O)/C=C/c3ccco3)=C(O)C(=O)N2CCN2CCOCC2)cc1OC (stereo not drawn)	-8.8%	4.6%	x	0.5%	1.4%	56.2µM*
Cc1ccc(/C=C/C(=O)NC(=S)N2CCN(C)CC2)cc1	12.6µM*	-0.8%	1.5%	14.1µM*	-0.9%	-0.3%
CCSc1nnc(NC(=O)C2Cc3ccccc3CN2C(=O)c2ccco2)s1 (stereo not drawn)	u	1.8%	0.5%	10µM*	2.0%	39.8µM*
Cc1cnc(SCc2ccccn2)nc1C1CCCN(C(=O)c2ccc(-c3ccccc3F)cc2)C1 (stereo not drawn)	x	-0.5%	x	x	x	x
COC(=O)c1ccc(Cn2c(SCc3cccc(C)c3)nc3ccncc32)cc1	x	1.5%	-1.9%	x	0.0%	x
C=CCn1c(=S)[nH]c2cc(C(=O)Nc3ccc(OC)c(OC)c3)ccc2c1=O	-1.5%	2.0%	x	u	x	-18.2%
COC(=O)Cn1c(=NC(=O)c2ccc3c(c2)OCCO3)sc2ccccc21	x	4.2%	-0.1%	x	2.4%	x
COc1ccc(C2CC(=O)Oc3ccc(O)cc32)cc1 (stereo not drawn)	-2.1%[96.6 µM]	x	x	2.9%[96.6 µM]	-1.5%[96.6 µM]	u
CC(Cc1cccs1)NC(=S)Nc1ccc(F)cc1 (stereo not drawn)	15.8µM*	3.4%	x	3.16µM*	0.0%	-0.1%
Nc1nc(COc2ccccc2C=O)nc(Nc2ccccc2)n1	-8.8%	3.4%	25.1µM*	2.3%	8.2%	7.8%
CCOc1cc(NC(=O)C2CCCCC2)c(OCC)cc1NC(=O)c1ccco1	-5.9%	25.0%	-6.5%	18.8%	1.1%	12.1%
COc1cc(NC(=O)CCCn2c(=S)[nH]c3ccccc3c2=O)cc(OC)c1OC	0.7%[10 µM]	2.3%	0.5%	u	0.0%	-1.0%
Cc1c(C(=O)Nc2ccc3c4c(cccc24)CC3)cccc1[N+](=O)[O-]	-5.4%	8.6%	3.4%	37.3%	3.0%	-2.9%
CCCc1nc2cccnc2n1C1CCN(C(=O)Cn2nccc2C)CC1	x	0.4%	x	x	x	x
CC(=O)Nc1ccc(NC(=O)/C(=C/c2ccco2)NC(=O)c2ccccc2)cc1	-12.9%	-0.2%	x	5.6%	0.0%	17.8µM*
Cn1c2ccccc2c2n[nH]c(=S)nc21	u	-0.9%	0.5%	-1.5%[1.91 µM]	x	u
O=C(Nc1ccc2c(c1)OCCO2)c1c(Cl)cccc1Cl	x	0.2%	0.1%	x	x	x
COc1ccc(Cl)cc1NC(=S)N1CCN(C(=O)c2ccco2)CC1	1.0%	18.8%	-0.1%	4.1%	-1.2%	2.1%
Fc1cccc(-n2cc(-c3ccccc3)c3c(=S)nc[nH]c32)c1	0.631µM*	1.4%	-1.2%	2.51µM*	x	7.4%
CCc1noc(C)c1C(=O)Nc1nnc(C2CCCCC2)s1	u	x	x	11.2µM*	1.6%	-0.8%
Fc1ccc(-n2c(=S)[nH]c3cccnc32)cc1	u	17.4%	-0.3%	u	x	28.2µM*
COCCNC(=S)N1CCN(C/C=C/c2ccccc2)CC1	-8.4%	5.1%	-0.8%	u	-0.3%	10.4%
